Compound activity as filed in PubChem.
TSG101-PTAP inh: qHTS Assay for Iinhibitors of HIV-1 Budding by Blocking the Interaction of PTAP/TSG101 | Tumor susceptibility gene 101 protein (Homo sapiens), Q99816 | Fluorescence polarization, FITC-PTAP peptide / Tsg101 binding | Potency, µM (titrated, usually from 115 µM), for the others: at the top dose activity change, negative = inhibition, most hits filed as inhibitors | 340,000 tested, under 10 active; active means well fitted inhibition curve with a large enough effect in the main read-out, with a control signal flat, not every such curve was filed as active; inconclusive means small, poorly fitted or top-dose-only effect, or effect the other way, or a change in a side signal; inactive means no such curve, though single readings can be large or run the other way; further: potency means the concentration at half of the fitted maximal effect; % of control where 0% means no effect
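Fluorescence anisotropy tracks displacement of a FITC-tagged PTAP peptide (50 nM) from the Tsg101 binding domain (10 uM), following a 20 min room-temperature incubation at pH 7.5.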
Apoferritin bind: qHTS Assay for Identification of Novel General Anesthetics; apoferritin/1-aminoanthracene competitive binding, fluorescence; Potency, µM (highest dose often 77.5 µM), without a hit: at the highest dose activity change, negative = displacement, actives largely listed as inhibitors; hit rate 0.074% among 350,000; further: potency means the concentration at half of the fitted maximal effect; on the % scale 0 is the no-effect control and ±100 the full control effect; nearly all actives have a fitted effect of over 20% in size
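10 uM apoferritin + 50% sat. 1-AMA, PBS; cpd 10 min RT; Ex380/Em535 endpoint; normalized to free probe vs complex; 4-param Hill fit; propofol titration as pos. ctrl.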
BRCA1 expr act: qHTS Assay to Identify Small Molecule Activators of BRCA1 Expression; MCF7-BRCA1-FFLuc reporter, luminescence, 48 h; response scale: scaled: vehicle 0%, 10 µM genistein 100%; Potency, µM (top dose mostly 46.1 µM), without a hit: at the top dose activation, hits mostly activators; hit rate 1.1% among 380,000; AID 624202, 2012; further: potency means the concentration at half of the fitted maximal effect; nearly all actives have a fitted effect of over 80% in size
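Luminescence from a BRCA1-driven firefly luciferase in MCF7 cells was read after 48 h compound exposure at 37 C. Data normalized against DMSO and a 10microM genistein activation control, then curve-fitted across the titration.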
TSHR antag: Antagonists of the Thyroid Stimulating Hormone Receptor: HTS campaign; Thyrotropin receptor (Homo sapiens), P16473; TSHR-expressing cells, TSH-stimulated cAMP HTRF, 2 h; active compounds read low; activity change, negative = inhibition, % at 11.5 µM; hit rate 0.2% among 330,000;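 active means activity change below a set negative limit, meaning inhibition stronger than a set level, cut at about -70% in these data; inconclusive means activity change between two set negative limits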; further: on the % scale 0 is the no-effect control and ±100 the full control effect
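Read-out is FRET at 665 nm (cryptate excitation 337 nm) from a cryptate-tagged anti-cAMP antibody, competed by cell cAMP against cAMP-d2. Compounds are tested on freshly harvested TSHR cells challenged with 4nM TSH (EC80) for 2 hours at 37 deg C.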
ASM inhibitor: Inhibitors of Secretory Acid Sphingomyelinase (S-ASM): qHTS. Sphingomyelin phosphodiesterase (Homo sapiens), P17405. placental ASM, HMU-PC fluorogenic substrate, 60 min. Potency, µM (doses to about 57.5 µM), inactives show at the top dose activity change, negative = inhibition, usual class: inhibitors. hit rate 0.006% among 340,000. AID 504937, 2011; further: potency means the concentration at half of the fitted maximal effect
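Fluorescence read-out (Ex 386 nm, Em 447 nm) after stopping the reaction at pH 10. Enzyme: ASM from human placenta; substrate HMU-PC0, 9 uM final; 60 min, 37 °C. Compound preincubation 10 min, ambient temperature.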
* = called active by the depositor; ? = inconclusive; . = not tested or not shown; [ ] = another dose, or the depositor's remark. Hits are enriched below; roughly 1.2% of the tested compounds scored in any of these assays. Unless noted, the call rests on the fitted dose curve; in most records, active means well fitted curve in the direction sought with a large enough effect; inconclusive means small, poorly fitted or top-dose-only effect, or another doubt; inactive means no such curve, though single readings can be large; an effect the other way counts as inactive or inconclusive.

SMILES | TSG101-PTAP inh | Apoferritin bind | BRCA1 expr act | TSHR antag | ASM inhibitor
CCn1nnnc1Sc1nc(C)nc2scc(-c3ccccc3)c12 | . | . | -11% | . | .
CCOc1ccc(C(=O)Nc2ccc3c(c2)OCCO3)cc1[N+](=O)[O-] | 0% | -20% | 46% | -17 | 2%
Nc1c(C(=O)c2ccccc2)oc2ccccc12 | -4% | 1% | 19% | -5 | -7%
COc1cc(/C=C2/SC(=S)NC2=O)ccc1OS(=O)(=O)c1ccc(C)cc1 | -2% | -24% | -77% | ? | -12%
c1cncc(CSc2ccc(-c3ccc4c(c3)OCO4)nn2)c1 | -4% | -18% | 5.6µM* | -12 | -1%
O=[N+]([O-])c1ccc(N2CCN(c3ccccc3)CC2)nc1 | -1% | 3% | 24% | 10 | -5%
COc1ccc2c(c1)CC/C(=C\C=C\c1ccccc1OC)C2=O | -4% | 7% | 11µM* | -35 | 11%
Cc1cc(NC(=O)c2cccc(Cl)c2)n[nH]1 | -1% | . | 4µM* | -1 | 2%
O=C(Nc1ccc2c(c1)OCO2)Nc1ccc2c(c1)OCO2 | 1% | -6% | ? | -5 | -1%
COc1ccccc1-c1ccc(NC2CCCCC2)nn1 | 0% | -6% | 7.1µM* | -5 | 4%
O=C1c2ccccc2NC(c2ccccn2)N1c1ccc(Cl)cc1 (stereo not given) | -6% | 64% | 11µM* | -3 | 126%
COC(=O)c1cc2n(n1)CCN(Cc1ccccc1Cl)C2=O | 1% | -10% | -34% | -5 | 1%
Cc1ccc(C(=O)Oc2oc(-c3ccco3)nc2C=Nc2ccc(Cl)cc2)cc1 | -1% | -10% | 2µM* | -4 | -2%
O=C1/C(=C/c2ccsc2)CC/C1=C\c1cccs1 | . | . | . | -13 | .
NC(=O)c1sc2nc(-c3ccco3)ccc2c1N | -2% | 58% | 2.5µM* | -2 | 19%
CCOc1ccc(CNC(=O)CCCn2nc(CC)n3c(cc4occc43)c2=O)cc1 | -7% | -9% | -8% | -110* | -10%
CCOC(=O)c1[nH]c2ccc(OC)cc2c1NC(=O)c1ccc2c(c1)OCO2 | -6% | 6% | -11% | 7 | 11%
COc1cc2c(NC3CCN(C(C)C)CC3)nc(N3CCCN(C)CC3)nc2cc1OCCOCCN(C)C | . | . | -5% | . | .
CN1CCN(CCC(=O)Nc2ccc(OCc3ccccc3)cc2)CC1 | -5% | ? | 11µM* | 30 | 6%
N#Cc1c(N2C(=O)Nc3ccccc3N2O)sc2c1CCCCCC2 | -2% | -7% | 12% | -10 | 9%
O=C1OC(c2ccccc2)=C/C1=C/N1CCCCC1 | -23% | -20% | 4µM* | -6 | -4%
N#Cc1nc(Nc2ccccc2)nc(NC2CCCC2)n1 | . | -11% | . | . | .
O=C(OCCF)N1CCN(/[N+]([O-])=N/Oc2ccc([N+](=O)[O-])cc2[N+](=O)[O-])CC1 | . | . | -71% | . | .
CCCC(=O)N1CCN(c2ccc(NC(=O)c3cc4ccccc4o3)cc2Cl)CC1 | -5% | 21% | -95% | -87* | -9%
CCC(C)NC(=O)c1ccc2nc(-c3cccs3)c(-c3cccs3)nc2c1 (stereo not given) | . | . | 3% | . | .
S=C(Nc1ccc(Cl)cc1)NC1CCCCC1 | 1% | 3% | 86% | -13 | 0%
O=C(NC(=S)Nc1nc2ccccc2s1)c1ccco1 | -3% | 3% | 33% | -7 | -1%
